Compound activity from PubChem.
Compounds with a hit are over-represented: about 7.9% of the library has one in this group of screens.
HCMV antiviral = blocks human cytomegalovirus replication; 4.5% of 410,000 active; activity change, negative = inhibition, % at 57.5 µM; HFF cells, HCMV-luciferase reporter, 72 h; active compounds read low; in the data active means activity change below about -60%; inconclusive means no clear call, values can overlap the other calls; inactive means above about -39%
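HFF cells seeded 16 h at 37C, treated with compounds, infected with luciferase-reporter HCMV at MOI 1 PFU/cell; luciferase read at 72 h post infection, normalized to buffer-only and Salinomycin controls.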
HCV inhibitor = inhibitors of hepatitis C virus infection | Huh7.5.1 HCVcc-Cre infection, luciferase reporter, 44 h | Potency, µM (doses to about 41.8 µM), for the others: at the top dose activity change, negative = inhibition, usual class: inhibitors | 3.4% of 340,000 active; active means well fitted inhibition curve with a large enough effect; inconclusive means small, poorly fitted or top-dose-only effect, or another doubt; inactive means no such curve, though single readings can be large or run the other way; further: potency means the concentration at half of the fitted maximal effect
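Antiviral activity was scored by luciferase reporter output from cells infected with HCVcc-Cre (~0.5 moi) in presence of compound, 44 h infection period, cells seeded 1,000/well 4 h prior.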
FMDV inh = antivirals against foot and mouth disease virus | FMDV antiviral cell-based qHTS | Potency, µM (highest dose often 57.9 µM), for inactives: top-dose activity change, negative = inhibition, most hits filed as inhibitors | 1.2% of 410,000 active | AID 1159524; calls by dose curve; tested in HEK293T cells; further: read-out not given here; potency means the concentration at half of the fitted maximal effect; nearly all actives have a fitted effect of over 45% in size
Marburg entry inh = inhibitors of Marburg virus binding or cell entry | AID 540276 | 1.8% of 300,000 active | Marburg virus pseudotyped entry inhibition, cell reporter | Potency, µM (titrated, usually from 37.8 µM), for the others: at the top dose activity change, negative = inhibition, hits mostly inhibitors; calls by dose curve; tested in HEK293 cells; further: potency means the concentration at half of the fitted maximal effect
LASV entry inh = blocks Lassa virus binding to or entry into cells; Lassa virus pseudotype entry inhibition, cell reporter; Potency, µM (highest dose often 37.9 µM), inactives show top-dose activity change, negative = inhibition, hits mostly inhibitors; 1.2% of 300,000 active; AID 540256; calls by dose curve; tested in HEK293 cells; further: potency means the concentration at half of the fitted maximal effect; nearly all actives have a fitted effect of over 50% in size
* hit, by the source's call; [ ] = dose if it differs, or a comment. On the % scale 0 is the no-effect control and ±100 the full control effect.

`O=C(c1ccc(S(=O)(=O)N2CCCC2)cc1)N1CCN(Cc2ccc3c(c2)OCO3)CC1` gave HCMV antiviral -24, HCV inhibitor -16%, FMDV inh -23%, Marburg entry inh 9% and LASV entry inh -11%.
For CCOc1ccc(-c2nc(Cn3c(=O)cc(-c4ccccc4)c4c(C)nn(C)c43)c(C)o2)cc1OC the results were HCMV antiviral 13, FMDV inh -6% and LASV entry inh inconclusive.
`COC(=O)/C=C1\N/C(=N\c2nc(C)cc(C)n2)N(c2ccc(C)c(C)c2)C1=O` gave HCMV antiviral 44, HCV inhibitor -5%, FMDV inh 25µM*, Marburg entry inh -16% and LASV entry inh inconclusive.
CN(C)c1ncc2nc(-c3ccccc3)c(=O)n(Cc3cccs3)c2n1 was read as FMDV inh -26%.
For Cc1cc(NC(=O)Nc2ccccc2F)ccc1Br the results were HCMV antiviral -19, HCV inhibitor 13µM*, FMDV inh -8%, Marburg entry inh inconclusive and LASV entry inh inconclusive.
CC(C)Cc1nc2oc3c(Cl)ncnc3c2c2c1CCC2 was read as HCMV antiviral -96*, HCV inhibitor 4.5µM*, FMDV inh 1%, Marburg entry inh inconclusive and LASV entry inh inconclusive.
`O=C(Nc1ccc2nc(-c3ccco3)c(-c3ccco3)nc2c1)N1CCN(c2ccccn2)CC1` gave HCMV antiviral -24, HCV inhibitor 7.9µM*, FMDV inh inconclusive, Marburg entry inh inconclusive and LASV entry inh 3%.
O=C(NCC1Cc2cccc(-c3cnccn3)c2O1)C1COc2ccccc2O1 (configuration not stated) was read as FMDV inh 0%.
`CN(C)c1cccc(/C=C(\C#N)c2ccccc2)c1` gave HCMV antiviral 32, HCV inhibitor 11µM* and FMDV inh -2%.
`CN1CCCC2(CCN(S(=O)(=O)c3ccccc3)CC2)C1` gave FMDV inh -2%.
For Nc1nc(-c2ccccn2)nc(N)c1Cc1c(F)cccc1Cl the results were HCMV antiviral -96*, HCV inhibitor 5µM*, FMDV inh 3%, Marburg entry inh inconclusive and LASV entry inh inconclusive.
Screening CC(=O)NNC(=O)c1[nH]c2ccc(Br)cc2c1-c1ccccc1 returned HCMV antiviral -32, HCV inhibitor 3% and FMDV inh 7%.
OC(c1ccc2c(c1)CN(Cc1cccc3nccnc13)CCO2)C1CCCCC1 (configuration not stated) was read as FMDV inh 0%.
CN1CCN(C2CCN(c3ccc(Nc4nnc(Cl)c(Nc5ccccc5S(C)(=O)=O)n4)c(OC(CF)CF)c3)CC2)CC1 was read as HCMV antiviral 0, HCV inhibitor 11µM* and FMDV inh -19%.
Screening C=CCn1c(SCc2c(C)noc2C)nc2sc3c(c2c1=O)CCCCC3 returned HCMV antiviral -15, HCV inhibitor inconclusive, FMDV inh inconclusive, Marburg entry inh inconclusive and LASV entry inh -25%.
Screening COc1cccc(CN(C)C(=O)c2cccc(S(=O)(=O)N3CCN(Cc4ccccc4)CC3)c2)c1OC returned HCMV antiviral -74*, HCV inhibitor 7.9µM*, FMDV inh inconclusive, Marburg entry inh inconclusive and LASV entry inh inconclusive.
Screening COc1ccc(C(=O)NCCc2nc3ccccc3[nH]2)cc1 returned HCMV antiviral inconclusive, FMDV inh 3% and LASV entry inh 11%[46.1 µM].
Cc1ccccc1Nc1oc(-c2ccccc2)nc1C=Cc1ccccc1 was read as Marburg entry inh -21%[14.2 µM].
CC(C)NCCCCOc1ccc(Br)cc1Cl was read as HCMV antiviral inconclusive, HCV inhibitor 10µM* and FMDV inh -10%.
CCOC(=O)c1c(-c2ccc(C)o2)csc1NC(=O)CSc1nnnn1-c1ccccc1 was read as HCMV antiviral 17, HCV inhibitor 1.8µM*, Marburg entry inh inconclusive and LASV entry inh -26%.
O=C(NC1CCCc2ccccc21)c1cccc(Br)c1 (configuration not stated) was read as HCMV antiviral -78*, HCV inhibitor -2%, FMDV inh 40%, Marburg entry inh 2% and LASV entry inh -5%.
